Many of the other results were omitted from the sample, so the strongest signals are more common in it than they were.
Assays:
Experiment in all cases: glycan array binding signal (z-score within array); higher = stronger binding
Settings in all cases: glycan notation: IUPAC condensed, linker removed
[1] = target: Fuc(a1-2)Gal(b1-3)GlcNAc(b1-3)[Neu5Ac(a2-6)Gal(b1-4)GlcNAc(b1-6)]Gal(b1-4)Glc
Procedure, shortened: (§1)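 Arrays were curated from the Consortium for Functional Glycomics database, 3228 in total, and kept only where the protein sequence was available. Binding is expressed as a within-array Z-score. This score was averaged across arrays of the same protein sequence at different concentrations or buffers and across linkers, and negative values can be read as non-binding.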

[2] = target: Fuc(a1-3)[Gal(b1-4)]GlcNAc(b1-6)GalNAc
Procedure, shortened: as §1

[3] = target: Gal(a1-2)Gal
Procedure, shortened: as §1

[4] = target: Gal(a1-3)Gal(b1-3)GlcNAc(b1-6)GalNAc
Procedure, shortened: as §1

[5] = target: Gal(a1-3)Gal(b1-3)[Fuc(a1-4)]GlcNAc(b1-2)Man(a1-3)[Gal(a1-3)Gal(b1-3)[Fuc(a1-4)]GlcNAc(b1-2)Man(a1-6)]Man(b1-4)GlcNAc(b1-4)GlcNAc
Procedure, shortened: as §1

[6] = target: Gal(a1-3)[Gal(a1-4)]Gal(b1-4)GlcNAc
Procedure, shortened: as §1

[7] = target: Gal(a1-4)Gal(b1-4)Glc
Procedure, shortened: as §1

[8] = target: Gal(b1-3)GlcNAc(b1-2)Man(a1-3)[GlcNAc(b1-4)][Gal(b1-3)GlcNAc(b1-2)Man(a1-6)]Man(b1-4)GlcNAc(b1-4)GlcNAc
Procedure, shortened: as §1

[9] = target: Gal(b1-3)GlcNAc6S
Procedure, shortened: as §1

[10] = target: Gal(b1-4)GlcNAc(b1-3)Gal(b1-4)GlcNAc(b1-2)[Gal(b1-4)GlcNAc(b1-3)Gal(b1-4)GlcNAc(b1-6)]Man(a1-6)[Gal(b1-4)GlcNAc(b1-3)Gal(b1-4)GlcNAc(b1-2)Man(a1-3)]Man(b1-4)GlcNAc(b1-4)[Fuc(a1-6)]GlcNAc
Procedure, shortened: as §1

[11] = target: Gal(b1-4)GlcNAc(b1-3)Gal(b1-4)GlcNAc(b1-3)Gal(b1-4)GlcNAc(b1-2)[Gal(b1-4)GlcNAc(b1-3)Gal(b1-4)GlcNAc(b1-3)Gal(b1-4)GlcNAc(b1-6)]Man(a1-6)[Gal(b1-4)GlcNAc(b1-3)Gal(b1-4)GlcNAc(b1-3)Gal(b1-4)GlcNAc(b1-2)Man(a1-3)]Man(b1-4)GlcNAc(b1-4)[Fuc(a1-6)]GlcNAc
Procedure, shortened: as §1

[12] = target: Gal(b1-4)GlcNAc(b1-3)Gal(b1-4)GlcNAc(b1-3)Gal(b1-4)GlcNAc(b1-3)Gal(b1-4)GlcNAc(b1-3)Gal(b1-4)GlcNAc(b1-2)Man(a1-3)[Gal(b1-4)GlcNAc(b1-3)Gal(b1-4)GlcNAc(b1-3)Gal(b1-4)GlcNAc(b1-3)Gal(b1-4)GlcNAc(b1-3)Gal(b1-4)GlcNAc(b1-2)Man(a1-6)]Man(b1-4)GlcNAc(b1-4)GlcNAc
Procedure, shortened: as §1

[13] = target: Gal(b1-4)GlcNAc(b1-3)Gal(b1-4)GlcNAc(b1-3)Gal(b1-4)GlcNAc(b1-3)Gal(b1-4)GlcNAc(b1-3)Gal(b1-4)GlcNAc(b1-2)Man(a1-3)[Gal(b1-4)GlcNAc(b1-3)Gal(b1-4)GlcNAc(b1-3)Gal(b1-4)GlcNAc(b1-3)Gal(b1-4)GlcNAc(b1-3)Gal(b1-4)GlcNAc(b1-2)Man(a1-6)]Man(b1-4)GlcNAc(b1-4)[Fuc(a1-6)]GlcNAc
Procedure, shortened: as §1

[14] = target: Gal(b1-4)GlcNAc(b1-3)Gal(b1-4)GlcNAc(b1-3)Gal(b1-4)GlcNAc(b1-3)Gal(b1-4)GlcNAc(b1-3)Gal(b1-4)GlcNAc(b1-3)Gal(b1-4)GlcNAc(b1-2)Man(a1-3)[Gal(b1-4)GlcNAc(b1-3)Gal(b1-4)GlcNAc(b1-3)Gal(b1-4)GlcNAc(b1-3)Gal(b1-4)GlcNAc(b1-3)Gal(b1-4)GlcNAc(b1-3)Gal(b1-4)GlcNAc(b1-2)Man(a1-6)]Man(b1-4)GlcNAc(b1-4)GlcNAc
Procedure, shortened: as §1

[15] = target: Gal(b1-4)GlcNAc(b1-3)[Gal(b1-4)GlcNAc(b1-6)]Gal(b1-4)GlcNAc
Procedure, shortened: as §1

[16] = target: Gal(b1-4)GlcNAc6P
Procedure, shortened: as §1

[17] = target: Gal6P(b1-4)GlcNAc
Procedure, shortened: as §1

[18] = target: GalNAc(a1-3)Gal
Procedure, shortened: as §1

[19] = target: GalNAc(b1-3)GlcNAc
Procedure, shortened: as §1

[20] = target: GalNAc6S(b1-4)GlcNAc
Procedure, shortened: as §1

[21] = target: GlcA(b1-6)Gal
Procedure, shortened: as §1

[22] = target: GlcNAc(a1-4)Gal(b1-4)GlcNAc(b1-3)Gal(b1-4)Glc
Procedure, shortened: as §1

[23] = target: GlcNAc(b1-2)Man(a1-3)[GlcNAc(b1-4)][GlcNAc(b1-2)Man(a1-6)]Man(b1-4)GlcNAc(b1-4)[Fuc(a1-6)]GlcNAc
Procedure, shortened: as §1

[24] = target: GlcNAc(b1-3)Gal
Procedure, shortened: as §1

[25] = target: GlcNAc(b1-3)Gal(b1-4)GlcNAc(b1-3)Gal(b1-4)GlcNAc(b1-3)Gal(b1-4)GlcNAc(b1-3)Gal(b1-4)GlcNAc(b1-2)Man(a1-3)[GlcNAc(b1-3)Gal(b1-4)GlcNAc(b1-3)Gal(b1-4)GlcNAc(b1-3)Gal(b1-4)GlcNAc(b1-3)Gal(b1-4)GlcNAc(b1-2)Man(a1-6)]Man(b1-4)GlcNAc(b1-4)[Fuc(a1-6)]GlcNAc
Procedure, shortened: as §1

[26] = target: GlcNAc(b1-3)Gal(b1-4)GlcNAc(b1-3)GalNAc
Procedure, shortened: as §1

[27] = target: Man(a1-3)[Man(a1-6)]Man(a1-6)[Man(a1-3)]Man(b1-4)GlcNAc(b1-4)GlcNAc
Procedure, shortened: as §1

[28] = target: Neu5Ac(a2-3)Gal(b1-3)GlcNAc(b1-3)GalNAc
Procedure, shortened: as §1

[29] = target: Neu5Ac(a2-3)Gal(b1-3)[Fuc(a1-4)]GlcNAc(b1-3)Gal(b1-4)[Fuc(a1-3)]GlcNAc
Procedure, shortened: as §1

[30] = target: Neu5Ac(a2-3)Gal(b1-3)]Neu5Ac(a2-3)Gal(b1-4)]GlcNAc
Procedure, shortened: as §1

[31] = target: Neu5Ac(a2-3)Gal(b1-4)GlcNAc(b1-2)[Neu5Ac(a2-3)Gal(b1-4)GlcNAc(b1-4)]Man(a1-3)[GlcNAc(b1-4)][Neu5Ac(a2-3)Gal(b1-4)GlcNAc(b1-2)[Neu5Ac(a2-3)Gal(b1-4)GlcNAc(b1-6)]Man(a1-6)]Man(b1-4)GlcNAc(b1-4)GlcNAc
Procedure, shortened: as §1

[32] = target: Neu5Ac(a2-3)Gal(b1-4)[Fuc(a1-3)]GlcNAc(b1-6)[Gal(b1-3)]GalNAc
Procedure, shortened: as §1

[33] = target: Neu5Ac(a2-3)[GalNAc(b1-4)]Gal(b1-4)GlcNAc(b1-3)GalNAc
Procedure, shortened: as §1

[34] = target: Neu5Ac(a2-6)Gal(b1-4)GlcNAc(b1-2)Man(a1-3)Man(b1-4)GlcNAc(b1-4)GlcNAc
Procedure, shortened: as §1

[35] = target: Neu5Ac(a2-6)Gal(b1-4)GlcNAc(b1-3)[Neu5Ac(a2-6)Gal(b1-4)GlcNAc(b1-6)]GalNAc
Procedure, shortened: as §1

[36] = target: Neu5Ac(a2-8)Neu5Gc(a2-3)Gal(b1-4)GlcNAc
Procedure, shortened: as §1

[37] = target: Neu5Ac9Ac(a2-3)Gal(b1-4)GlcNAc
Procedure, shortened: as §1

B1: PX9961J-bvu-499-24-499 (Bacteroides vulgatus) (protein)
chain: LNTDPSTAVPSDDAIKNIDDAQVALNGIYRLASAHSYYGDNYLYYADCRGEDVQARINKGAGRRVSPYYFFDVTADDNFNITLVWNQPYKVIHQANSLIEKLDAGNAGNARPEEVARIKSEALAMRGLALFDLTRLFGMPYTLDNGASLGVPIEIQTTLEDHAPERNTVAQCYEQVLKDLNDALGGLTKEKHDAYMNYWSVKALLSRVYLYMNDNENALKCAEEVINDNGGIYRLFTHDEYPSVWGKDFNSESLFEFYFTMSEPSGGSGGEGAPMVYADNVKDWNNLILTKAYLDLLNEDPEDVRHVFPHLPENAVADTLPVAAKGQPKYLIKYPGKSGSVTDAVSTVNPQDNDLCILRLSEVYLNAAEAAFKIGNTEKALTYLNAIVTRANPAKSVTSADLSLERILKERRKELVGEGHAFFDYMRNGKSVDRSGGWHLTMPEDARVIAPSDPRVALPIPQTEIDANPNIVQNPR
With B1 the “glycan array binding signal (z-score)” value [1] was -0.281, the “glycan array binding signal (z-score)” value [2] was -0.674 and the “glycan array binding signal (z-score)” value [3] was -0.036. The “glycan array binding signal (z-score)” value [4] was 1.19, the “glycan array binding signal (z-score)” value [5] was 2.95 and the “glycan array binding signal (z-score)” value [6] was 3.12. For the same binder, the “glycan array binding signal (z-score)” value [7] was -0.223, the “glycan array binding signal (z-score)” value [8] was 2.45 and the “glycan array binding signal (z-score)” value [9] was -0.142. The “glycan array binding signal (z-score)” value [10] was 3.83, the “glycan array binding signal (z-score)” value [11] was 0.849 and the “glycan array binding signal (z-score)” value [12] was 4.09. The “glycan array binding signal (z-score)” value [13] was 2.67, the “glycan array binding signal (z-score)” value [14] was 0.326 and the “glycan array binding signal (z-score)” value [15] was -0.048. The “glycan array binding signal (z-score)” value [16] was 0.028, the “glycan array binding signal (z-score)” value [17] was -0.613 and the “glycan array binding signal (z-score)” value [18] was 2.34. The “glycan array binding signal (z-score)” value [19] was 0.212, the “glycan array binding signal (z-score)” value [20] was 2.75 and the “glycan array binding signal (z-score)” value [21] was 0.034. The “glycan array binding signal (z-score)” value [22] was 0.01, the “glycan array binding signal (z-score)” value [23] was -0.709 and the “glycan array binding signal (z-score)” value [24] was -0.109. The “glycan array binding signal (z-score)” value [25] was 2.84, the “glycan array binding signal (z-score)” value [26] was 0.1 and the “glycan array binding signal (z-score)” value [27] was -0.181. The “glycan array binding signal (z-score)” value [28] was 0.006, the “glycan array binding signal (z-score)” value [29] was -0.506 and the “glycan array binding signal (z-score)” value [30] was 0.358. The “glycan array binding signal (z-score)” value [31] was -0.208, the “glycan array binding signal (z-score)” value [32] was -0.279 and the “glycan array binding signal (z-score)” value [33] was -0.342. The “glycan array binding signal (z-score)” value [34] was 0.368, the “glycan array binding signal (z-score)” value [35] was -0.732 and the “glycan array binding signal (z-score)” value [36] was 19. For the same binder, the “glycan array binding signal (z-score)” value [37] was -0.319.
